In PubChem BioAssay (NCATS):
Several values for one entry are separate records, joined by “and”; a condition that tells them apart may be missing. Identical values can stand only once. Records with an inconclusive call do not appear. Activity calls are given as the source filed them. Unless noted, calls come from the whole dose curve; as a rule, active = well fitted curve in the direction sought with a large enough effect; inconclusive = small, poorly fitted or top-dose-only effect, or another doubt; inactive = no such curve, though single readings can be large; an effect the other way counts as inactive or inconclusive.

Legend:
[1] = Cell Viability - BJ (AID 421; calls by dose curve;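 note: potency is the fitted concentration of half-maximal effect; cells exposed to compound for 40 hours at 37 °C before readout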); conditions: BJ fibroblast viability, qHTS
Summary of the method: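 Luminescent ATP signal (CellTiter-Glo, 20 min at room temperature) served as the read-out of viable BJ cells after 40 hours of compound treatment. Responses were scaled between DMSO and 100 uM tamoxifen, and AC50 values were obtained by Hill modeling.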

[2] = Cell Viability - Jurkat (AID 426;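 active = dose-dependent loss of cell ATP signal giving a full or clear fitted curve, ranked by lower potency value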;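 note: potency is the fitted concentration of half-maximal effect; cells exposed to compound for 40 hours at 37 °C before ATP read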); conditions: qHTS
Summary of the method: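 Seed 5000 Jurkat E6-1 cells/well; add compound; incubate 40 hr at 37 °C; add CellTiter-Glo; wait 20 min at room temperature; read luminescence. Fit concentration-response with Hill equation for AC50.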

[3] = Cell Viability - Hek293 (AID 427;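 active = compounds whose dose-response curve shows a full or clear partial loss of cell viability, called from curve shape rather than a numeric limit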;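 note: potency is the fitted concentration of half-maximal effect; cells exposed to compound for 40 hours at 37 °C before reading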); conditions: qHTS
Summary of the method: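 Luminescent ATP read-out (CellTiter-Glo, 20 min RT) after 40 hr compound exposure at 37 °C in complete medium. Signal normalized to DMSO (basal) and 100 uM tamoxifen (100% inhibition); concentration-response fitted with the standard Hill equation to give AC50.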

[4] = Cell Viability - HepG2 (AID 433; calls by dose curve;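 note: potency is the fitted concentration of half-maximal effect; potency for ATP loss meaning cytotoxicity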); conditions: qHTS
Summary of the method: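 Cytotoxicity read as ATP loss (CellTiter-Glo luminescence) after 40 hr compound exposure of HepG2, 1500 cells/well, 37 °C. AC50 by Hill equation; 0% set by DMSO, 100% inhibition by 100 uM tamoxifen.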

[5] = Cell Viability - MRC5 (AID 434; calls by dose curve;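 note: potency is the fitted concentration of half-maximal effect; cells exposed to compound for 40 hours at 37 °C; potency reflects cytotoxicity seen as loss of intracellular ATP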); conditions: MRC5 lung fibroblast viability, qHTS
Summary of the method: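 MRC5 normal human lung fibroblasts (1500/well) were treated with compounds for 40 hr at 37 °C in complete medium, and viable cells were measured as intracellular ATP by CellTiter-Glo luminescence. AC50 came from Hill fits, normalized to DMSO and 100 uM tamoxifen.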

[6] = Cell Viability - Mesenchymal (AID 546); conditions: mesenchymal cells viability, qHTS; series mostly up to 91.7 µM;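 note: cells exposed to compound for 40 hours before reading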
Summary of the method: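 Normal human renal glomerulus-derived kidney mesenchymal cells, 1000 per well in complete medium, were treated with compounds for 40 hr at 37 °C. Viability was read as intracellular ATP by CellTiter-Glo luminescence; AC50 values came from Hill-equation fits of qHTS concentration-response data.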

[7] = Cellular Toxicity (caspase-3) HepG2 (AID 654); conditions: HepG2 caspase-3 activation, luminescence, 0% = DMSO only, 100% = tamoxifen; series mostly up to 92.2 µM;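 note: cells exposed to compound for 16 hours before reading; 0% = DMSO alone and 100% = caspase signal from 100 µM tamoxifen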
Summary of the method: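 qHTS, HepG2, 1500 cells/well, complete medium; cpd 16 h 37 °C; Caspase-Glo 3/7, 20 min RT; lum. Norm: DMSO vs 100 uM tamoxifen; AC50 Hill fit.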

[8] = Cellular Toxicity (caspase-3) HUV-EC-C (AID 656); conditions: HUV-EC-C cells, caspase-3 activation (apoptosis), vehicle = 0, 100 µM tamoxifen = 100%; series mostly up to 92.2 µM
Summary of the method: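 Luminescent Caspase-Glo 3/7 readout after 16 h, 37 °C compound exposure of HUV-EC-C endothelial cells, 1000 per well, complete medium. AC50 derived by Hill fitting, with DMSO as baseline and 100 uM tamoxifen as full activation.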

[9] = Cellular Toxicity (caspase-3) BJ (AID 658); conditions: BJ fibroblasts, luminescence, normalized: DMSO 0%, staurosporine 100%; series mostly up to 91.7 µM;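 note: cells exposed to compound for 16 hours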
Summary of the method: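 Luminescent aminoluciferin-substrate cleavage reports caspase 3/7 activity in normal human BJ fibroblasts after 16 hr compound exposure at 37 °C. Normalized to DMSO (basal) and 10 uM staurosporine (100%); AC50 from Hill fit of concentration-response.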

[10] = Cellular Toxicity (caspase-3) MRC-5 (AID 659); conditions: MRC-5 cells, luminescence, normalized: DMSO 0%, 10 µM staurosporine 100%; series mostly up to 91.7 µM
Summary of the method: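 Luminescence from caspase-cleaved aminoluciferin substrate (Caspase-Glo 3/7, 1 hr RT) reports caspase 3/7 activity in MRC-5 lung fibroblasts after 16 hr compound exposure. Normalized to DMSO basal and 10 uM staurosporine as 100%; AC50 from Hill fits.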

[11] = Cellular Toxicity (caspase-3) SK-N-SH (AID 661); conditions: SK-N-SH caspase-3 activation, qHTS; series mostly up to 91.7 µM;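 note: cells exposed to compound for 16 hours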
Summary of the method: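 Caspase 3/7 activation is measured as a luminescence increase from aminoluciferin released by substrate cleavage in SK-N-SH cells after 16 hr compound treatment; values are AC50 from concentration-response curves.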

[12] = Cellular Toxicity (caspase-3) Hek293 (AID 664); conditions: HEK293 caspase-3 activation, DMSO = 0%, 100 µM tamoxifen = 100%; at 92.2 µM (top of the series);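 note: cells exposed to compound for 16 h at 37 °C before readout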
Summary of the method: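 Activation of caspase-3/7 is measured as increased luminescence from cleaved peptide-aminoluciferin substrate in HEK293 cells treated 16 hours at 37 °C. AC50 values come from Hill-equation fits of concentration-response data.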

[13] = MultiTox-Fluor Cytotoxicity Assay - LYMP1-001 - Dead Cells (AID 946); conditions: LYMP1-001 lymphoblastoid cells, dead-cell protease fluorescence; series mostly up to 92.2 µM;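 note: 0% = DMSO and 100% = tetraoctylammonium bromide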
Summary of the method: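 AC50 from Hill fit of concentration-response; data normalized to DMSO (basal) and 15 uM tetraoctylammonium bromide (100%). LYMP1-001 lymphoblastoid cells, 2500/well, 16 hr compound at 37 C; dead-cell protease fluorescence, Ex/Em 485/520.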

[14] = Cell Viability - LYMP1-002 - Assay at 16 hr (AID 948); conditions: LYMP1-002 lymphoblastoid cell viability; series mostly up to 92.2 µM;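 note: 0% = DMSO alone and full effect = 92 µM tetraoctylammonium bromide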
Summary of the method: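 ATP luminescence (CellTiter-Glo) was measured after 16 hr compound exposure at 37 C of 2500 lymphoblastoid LYMP1-002 cells per well. Concentration-response curves were fitted with the Hill equation to give AC50.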

[15] = MultiTox-Fluor Cytotoxicity Assay - LYMP1-002 - Live Cells (AID 955); conditions: LYMP1-002 lymphoblastoid live-cell protease fluorescence viability; series mostly up to 46.1 µM;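 note: cells exposed to compound for 16 hours; % is set by controls: 0 for no effect and ±100 for the full control effect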
Summary of the method: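 Cytotoxicity in the human lymphoblastoid line LYMP1-002 is measured as loss of live-cell protease activity after 16 h treatment in complete culture medium. AC50 is derived from Hill-equation fits of qHTS concentration-response data.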

[16] = MultiTox-Fluor Cytotoxicity Assay - LYMP1-003 - Dead Cells (AID 961); conditions: LYMP1-003 lymphoblastoid cells, dead-cell protease fluorescence; series mostly up to 92.2 µM;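 note: 0% = DMSO and 100% = tetraoctylammonium bromide; nearly all actives have a fitted effect of over 70% in size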
Summary of the method: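 Human lymphoblastoid LYMP1-003 cells (2500/well) were treated with compounds for 16 hr at 37 C in complete medium. Dead-cell protease release was read by bis-AAF-R110 fluorescence (Ex/Em 485/520). AC50 came from Hill fits, normalized to DMSO and 15 uM tetraoctylammonium bromide.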

[17] = Cell Viability - LYMP2-016 (AID 984); conditions: LYMP2-016 lymphoblastoid cell viability, qHTS; series mostly up to 92.2 µM;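 note: cells exposed to compound for 24 hours at 37 °C; % is set by controls: 0 for no effect and ±100 for the full control effect; nearly all actives have a fitted effect of over 55% in size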
Summary of the method: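 Cytotoxicity was scored by luminescent ATP content (CellTiter-Glo) after 24 h compound exposure at 37 C of a human lymphoblastoid line at 2500 cells/well. Concentration-response data were fitted to the Hill equation for AC50.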

[18] = Cell Viability - LYMP2-026 (AID 989); conditions: LYMP2-026 lymphoblastoid cell viability, qHTS; series mostly up to 92.2 µM; note: % is set by controls: 0 for no effect and ±100 for the full control effect; nearly all actives have a fitted effect of over 50% in size
Summary of the method: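 Concentration-dependent loss of intracellular ATP in human lymphoblastoid cells after 24 hr at 37 C, quantified by luciferase luminescence. AC50 derived from standard Hill equation.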

[19] = qHTS Assay for Identification of Small Molecule Inducers of Hypoxia Response (AID 2120; active = well fitted curve in the direction sought with a large enough effect in the signal ratio, with a control signal flat, not every such curve was filed as active; the % refers to the signal ratio; note: 0% is about no effect); conditions: hypoxia response reporter cells, beta-lactamase ratio readout; series mostly up to 104 µM
Summary of the method: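 Induction of beta-lactamase reporter activity was measured in CellSensor HRE-bla ME-180 cells after 17 h compound treatment at 37 degrees C, using CCF4 substrate and the 460nm/530nm emission ratio to derive AC50 values.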

[20] = molecular target: Peroxisome proliferator-activated receptor alpha (Homo sapiens) (UniProt Q07869); assay: qHTS assay for small molecule agonists of the peroxisome proliferator-activated receptor alpha (PPARalpha) signaling pathway (AID 651778); conditions: PathHunter PPARalpha complementation, chemiluminescence, 6 h; hits give high values; note: % of control where 0% means no effect
Peroxisome proliferator-activated receptor alpha (Homo sapiens), sequence (Q07869 whole entry, looked up): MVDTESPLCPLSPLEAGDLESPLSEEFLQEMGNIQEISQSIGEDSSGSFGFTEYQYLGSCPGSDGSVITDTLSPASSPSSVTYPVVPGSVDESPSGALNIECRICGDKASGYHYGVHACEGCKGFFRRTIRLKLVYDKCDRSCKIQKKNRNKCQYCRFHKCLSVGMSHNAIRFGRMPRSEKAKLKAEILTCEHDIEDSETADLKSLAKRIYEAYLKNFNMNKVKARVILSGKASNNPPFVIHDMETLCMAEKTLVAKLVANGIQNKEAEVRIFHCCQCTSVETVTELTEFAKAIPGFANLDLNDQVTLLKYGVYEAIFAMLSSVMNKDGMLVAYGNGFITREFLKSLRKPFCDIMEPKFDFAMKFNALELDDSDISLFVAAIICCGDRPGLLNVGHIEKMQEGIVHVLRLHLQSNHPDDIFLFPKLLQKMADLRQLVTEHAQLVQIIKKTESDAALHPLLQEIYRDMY
Summary of the method: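 Cells plated at 2,000/well and held overnight at 37 C, 5% CO2, then compound added by pin tool for 6 hr; after PathHunter detection reagent and 60 min at room temperature, chemiluminescence from enzyme complementation was read.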

Nc1ccc(-c2ccccc2)cc1
inactive: Potency [1] > 92 µM | Potency [2] > 92 µM | Potency [3] > 92 µM | Potency [4] > 92 µM | Potency [5] > 92 µM | Potency [6] | outcome [7] | outcome [8] | outcome [9] | outcome [10] | Potency [11] | caspase-3 activation [12] 1.62% | outcome [13] | outcome [14] | outcome [15] | Potency [16] | Potency [17] | Potency [18] | Potency [19] | max response [20] -0.418%

Clc1cc(Cl)c(Cl)c(Cl)c1
inactive: Potency [1] > 92 µM | Potency [2] > 92 µM | Potency [3] > 92 µM | Potency [4] > 92 µM | Potency [5] > 92 µM | Potency [6] | outcome [7] | outcome [8] | outcome [9] | outcome [10] | Potency [11] | caspase-3 activation [12] -0.644% | outcome [13] | outcome [14] | outcome [15] | Potency [16] | Potency [17] | Potency [18] | Potency [19] | max response [20] -0.217%

CN(C)C(=O)Nc1cccc(C(F)(F)F)c1
inactive: Potency [1] > 92 µM | Potency [2] > 92 µM | Potency [3] > 92 µM | Potency [4] > 92 µM | Potency [5] > 92 µM | Potency [6] | outcome [7] | outcome [8] | outcome [9] | outcome [10] | Potency [11] | caspase-3 activation [12] 0.171% | outcome [13] | outcome [14] | outcome [15] | Potency [16] | Potency [17] | Potency [18] | Potency [19] | max response [20] -1.29% and 0.409%

Nc1ccc(Cl)c(Cl)c1
inactive: Potency [1] > 92 µM | Potency [2] > 92 µM | Potency [3] > 92 µM | Potency [4] > 92 µM | Potency [5] > 92 µM | Potency [6] | outcome [7] | outcome [8] | outcome [9] | outcome [10] | Potency [11] | caspase-3 activation [12] 0.307% | outcome [13] | outcome [14] | outcome [15] | Potency [16] | Potency [17] | Potency [18] | Potency [19] | max response [20] -1.3%

C=C(C)CCl
inactive: Potency [1] > 92 µM | Potency [2] > 92 µM | Potency [3] > 92 µM | Potency [4] > 92 µM | Potency [5] > 92 µM | Potency [6] | outcome [7] | outcome [8] | outcome [9] | outcome [10] | Potency [11] | caspase-3 activation [12] -0.774% | outcome [13] | outcome [14] | outcome [15] | Potency [16] | Potency [17] | Potency [18] | Potency [19] | max response [20] 1.24%

CCOP(=S)(OCC)SCCSCC
inactive: Potency [1] > 92 µM | Potency [2] > 92 µM | Potency [3] > 92 µM | Potency [4] > 92 µM | Potency [5] > 92 µM | Potency [6] | outcome [7] | outcome [8] | outcome [9] | outcome [10] | Potency [11] | caspase-3 activation [12] 0.951% | outcome [13] | outcome [14] | outcome [15] | Potency [16] | Potency [17] | Potency [18] | Potency [19] | max response [20] -1.85% and -0.372%
